# About 13,000 (27%) of roughly 48,000 compounds showed an effect of 50% or more. The list shows a part of the results.
# Tested on: Wolbachia pipientis
# Assay: Anti-Wolbachia Cell-Based Screen
# Assay type: functional
# Parameters: scale not given: in the data most compounds retested in dose-response had high values
# Details: 5 µM
row,SMILES,Percent Effect
1,Cc1cnc(CNC(=O)CCCn2cnc3ccccc3c2=O)cn1,123.4%
2,COCCOc1ccc(-c2noc([C@@H]3CCCN3)n2)cn1,7.967%
3,Cc1cc(C)n(CC2(CNC(=O)C(c3ccc(F)cc3)N(C)C)CC2)n1 (stereo unspecified),1.569%
4,COc1ccc(C2(NC(=O)CCn3cncn3)CCCCC2)cc1,-6.832%
5,CCn1ccnc1CN1CCC(Oc2cccc(F)c2)(C(=O)O)CC1,-6.452%
6,O=C(c1cnccn1)N1CCCC(Cc2cccc3ncccc23)C1 (stereo unspecified),146.1%
7,CCNC(=O)CN1CCOC(c2ccccc2C(F)(F)F)C1 (stereo unspecified),-9.523%
8,Nc1ccnc(CNc2cc(F)ccc2OCC2CCCO2)n1 (stereo unspecified),-8.979%
9,O=C(O)C(F)(F)F.O=C(c1cscn1)N1CCC2(CN(Cc3nccs3)C2)C1,5.214%
10,CN1CCN(CCCNC(=O)c2cc(Cl)c3c(c2)OCO3)CC1,11.84%
11,Cn1c(CN2CCOCC2)nnc1C1CCN(C(=O)C2CCCC2)CC1,-7.454%
12,Cc1cnc(N2Cc3cnn(Cc4ccc(F)cc4)c3C2)nc1N(C)C,15.57%
13,C1CCC(NCCN2CCOCC2)C1,-5.882%
14,CCCc1n[nH]c(C2CN(Cc3ncc[nH]3)CCO2)n1 (stereo unspecified),0.7755%
15,CCc1nnsc1C(=O)NC(CC(C)C)C(=O)OC (stereo unspecified),-4.538%
16,Cc1noc(NC(=O)c2ccc(OC(F)(F)F)cc2)n1,14.41%
17,NC(=O)C1CCN(C(=O)c2cccn2Cc2cccs2)CC1,117.1%
18,COCCNC(=O)CN1CCN(c2nc(C)cs2)C(C)C1 (stereo unspecified),5.094%
19,O=C(COc1cccc(F)c1)N1C[C@@H](CN2CCCC2)C[C@H](CO)C1,-0.02776%
20,CCN1C(=O)C2(CCOCC2)c2cc(NC(=O)c3cnccn3)ccc21,-0.09306%
21,CCCN1CC2(CCN(C)CC2)CC1C(=O)NCc1cc(C)nn1C (stereo unspecified),6.557%
22,Cc1c(-c2ccccc2)ncn1CCCNc1cccnc1,-10.09%
23,O=C(NCCCn1cccn1)C1(c2ccc(Br)cc2)CC1,-2.807%
24,Cc1nc(C)n(CC2CCCN(CCC(=O)Nc3cc(C)on3)C2)n1 (stereo unspecified),101.8%

row,SMILES,Percent Effect
1,Cc1ccc(C(=O)NC2CCN(C(=O)Nc3ccccn3)CC2)s1,106.5%
2,CN1CCOC(C(=O)N2CCCC(C)(C)CC2)C1 (stereo unspecified),-5.11%
3,CC(C)Cc1nc(CN2CCC3(CCCO3)CCC2=O)no1 (stereo unspecified),-10.71%
4,Cc1ccc(NC(=O)N2CCN(C(=O)CC3CCCC3)CC2)s1,-2.154%
5,Cc1nn(C)cc1-c1cc(C(=O)NCC(C)(C)c2ccc(F)cc2)n[nH]1,130.7%
6,Cn1c(CO)nnc1SCc1c(F)cccc1Br,6.099%
7,CCC1=N[C@@]2(CC[C@@H]3CN(Cc4ccccc4C)C[C@@H]32)C(=O)N1.O=C(O)C(F)(F)F,-9.167%
8,COc1cccc(S(=O)(=O)N2C[C@@H](N(C)C)[C@H](C(C)C)C2)c1,-6.322%
9,Cc1ccc(CN2CCCC3(CCCN3S(C)(=O)=O)C2)s1.O=C(O)C(F)(F)F (stereo unspecified),2.867%
10,C1CN(c2nc(C3CC3)no2)CCN(C2CCOCC2)C1,3.883%
11,CC(Cn1cccn1)NC(=O)Nc1nccs1 (stereo unspecified),-3.735%
12,Cc1ncc2c(n1)CN(c1ncnc3[nH]ccc13)CC2,103%
13,CC1CN(C)CCN1C(=O)c1cccn1Cc1cccs1 (stereo unspecified),-1.596%
14,c1cnn(C2CN(Cc3nc(-c4ccsc4)no3)C2)c1,-8.892%
15,Cc1noc(C)c1CN1CCc2ncnc(-c3cnn(C)c3)c2CC1.O=C(O)C(F)(F)F,103.6%
16,Cc1cnn(CC2CCCN2C(=O)c2cccc(F)c2F)c1 (stereo unspecified),121.1%
17,Cc1nccn1-c1ccc(N2CCC(NC(C)C(C)C)CC2)cc1 (stereo unspecified),16.28%
18,COc1ccc2c(c1)CCCN2C(=O)NC1CCCCNC1=O (stereo unspecified),-4.83%
19,COc1ccc(CN(C)[C@@H]2CN(C(=O)c3cnn(C)c3)C[C@H]2O)cc1,88.16%
20,CC(C)c1nnc(NCCS(C)(=O)=O)s1,-6.765%
21,COCC(O)CN1CCC(=O)N(CC(=O)C(C)(C)C)Cc2ccccc21 (stereo unspecified),110.3%
22,CCCn1ccnc1SCCNS(=O)(=O)c1ccccc1,8.595%
23,CCN(Cc1nc(COC)no1)Cc1ccccc1OCC(=O)O,10.36%
24,Cc1nc2c(c(=O)n1C)CCN(C(=O)CCc1ccccn1)CC2,-4.884%

row,SMILES,Percent Effect
1,C[C@@H]1CN(c2ccc(C#N)cn2)CC[C@@]1(O)C1CCOCC1,124%
2,CS(=O)(=O)NC[C@H]1Cn2c(-c3ccc4c(c3)OCCO4)cnc2CO1,-15.67%
3,Cc1cccc(C(=O)N2CCC3(CC(C(=O)N(C)C(C)C)=NO3)C2)c1 (stereo unspecified),115.7%
4,COCCN(C)C[C@@H]1CN(C(=O)c2ccc(C)cc2)C[C@@H]1CO,166.3%
5,COC(=O)CNC(=O)C1(NC(=O)c2ccc3[nH]ncc3c2)CCCC1,5.444%
6,CCN(C)c1ncnc2c1CCN(C(=O)c1cnccn1)CC2.O=C(O)C(F)(F)F,3.18%
7,CSc1ncc(C(=O)N2C[C@H]3CC[C@@H]2CN(S(=O)(=O)N(C)C)C3)cn1,-20.31%
8,Cc1cc(C)n(CC2CCCN2CCCS(=O)(=O)N(C)C)n1 (stereo unspecified),-14.18%
9,CCOc1cncc(NCCc2nnc3ccccn23)n1,-20.41%
10,CC(C)c1nc(C2CCCN(C(=O)c3ccc4c(c3)COC4)C2)no1 (stereo unspecified),126.8%
11,COc1cccn(CC(=O)N(C)CCSC)c1=O,-16.92%
12,CS(=O)(=O)NCC(=O)NC1(c2ccc(Cl)c(Cl)c2)CC1,-6.64%
13,COCCCNC(=O)C1(NC(=O)c2ccc3[nH]ncc3c2)CCCC1,-2%
14,Cc1nc(NC(=O)NC2CC(=O)N(C)C2)nn1C(C)C (stereo unspecified),-15.27%
15,Cc1noc(C)c1CN1CCC2(CC1)CN(c1ccccn1)CCO2.O=C(O)C(F)(F)F.O=C(O)C(F)(F)F,-6.126%
16,CCN(Cc1ccccc1)Cc1nc2c(cnn2C)c(=O)[nH]1,106.9%
17,COc1cccc(-c2ncc(CN3C[C@@H]4CC[C@H](C3)N(C)C4=O)s2)c1,4.635%
18,CC(O)CN1CCC(CNCc2cccc(Br)c2)CC1 (stereo unspecified),7.461%
19,CN(C)CCCC(=O)NC1CC(C)(C)Cc2nc(C(C)(C)C)ncc21 (stereo unspecified),112.6%
20,COCCCn1cnnc1CNC(=O)c1[nH]c2c(C)cc(C)cc2c1C,0.2132%
21,Cc1nc(N)sc1C(=O)N[C@H]1CN(CCO)C[C@@H]1C1CC1,15.87%
22,CC(=O)N1CCN(C(=O)CCCc2nc(C(C)C)no2)CC1,-8.538%
23,CCc1c(C)nn(CC(=O)NC(C)c2n[nH]c(C)n2)c1C (stereo unspecified),2.562%
24,CCN(Cc1nc(COC)no1)C(=O)CCn1c(C)cc2ccccc21,-20.66%

row,SMILES,Percent Effect
1,CN1Cc2ccccc2CC2(CCN(C(=O)N3CCOCC3)CC2)C1=O,102.4%
2,Cc1ccc(N2CCN(C(=O)C3CN(C)C(=O)N3)CC2=O)cc1 (stereo unspecified),99.53%
3,CC(=O)Nc1ccc(Cl)c(C(=O)N(C)C(C)c2ccncn2)c1 (stereo unspecified),19.4%
4,O=C(NCCC(O)c1ccoc1)Nc1cccs1 (stereo unspecified),118.3%
5,CC(C)(C)C(=O)N1CCC2(COCc3cnc(N4CCOCC4)nc32)C1 (stereo unspecified),-4.302%
6,CN1CCC(CCc2ccnc(Nc3cnccn3)c2)CC1,95.48%
7,CC(C)c1nnsc1CN1CCc2[nH]nc(-c3ccc(F)c(F)c3)c2C1,-14.43%
8,CN(C)C1COC2(CCN(Cc3nccs3)CC2)C1.O=C(O)C(F)(F)F.O=C(O)C(F)(F)F (stereo unspecified),52.92%
9,CN(C)S(=O)(=O)N(C)C(c1cccnc1)c1ccc(F)c(F)c1 (stereo unspecified),6.924%
10,CC(C)(C)[S+]([O-])CCNC(=O)c1cccc2ncccc12 (stereo unspecified),-2.962%
11,Cc1nc(CN(C)c2nccc(C(F)(F)F)n2)cs1,-8.606%
12,CN(Cc1ccccc1)c1ncccc1CNC1CCSCC1,-9.19%
13,CNc1nc(C)cc(NC2CCCN(C3Cc4ccccc4C3)C2)n1 (stereo unspecified),43.21%
14,CC(=O)N1CCC2(CC1)CN(CC1CC1)c1ccc(F)cc12,110.5%
15,O=c1[nH]nc2nc(N3CCOCC3)ccn12,3.869%
16,Cc1ccc(CN2C[C@H](OCC3CCOCC3)[C@H]3COC[C@H]32)o1.O=C(O)C(F)(F)F,113.3%
17,CC(C)N1CCC(CC(=O)N2CCCCC2CCn2cccn2)CC1 (stereo unspecified),17.49%
18,COCCC1(CO)CCCN(Cc2ccc(C#N)cc2)C1 (stereo unspecified),0.3825%
19,COc1ccc(Br)cc1CN(C)C(C)c1nc(C)no1 (stereo unspecified),6.293%
20,CCc1noc(C(C)N2CCN(Cc3noc(C4CC4)n3)CC2)n1 (stereo unspecified),3.435%
21,CSC(C)C(=O)N1CCCN(Cc2cnn(C(C)C)c2)CC1 (stereo unspecified),-3.847%
22,NC(=O)c1cc(C2CCCN(CCc3ccc4c(c3)CCO4)C2)n[nH]1 (stereo unspecified),94.15%
23,Cc1ncsc1CNC(=O)NCC1(c2ccc3c(c2)OCO3)CC1,120.8%
24,O=C(O)C(F)(F)F.O=C([C@@H]1COC[C@H]2CN(C3CCOCC3)C[C@H]21)N1CCOCC1,8.462%
